Data on eight molecules can be found in PubChem BioAssay (Tox21).

Molecules are shown by their SMILES. Unmarked numbers belong to inactive results. Inconclusive results are not listed. Active and inactive are the calls of the source. Unless noted, the call rests on the fitted dose curve; in most records, active means well fitted curve in the direction sought with a large enough effect in the repeat runs; inconclusive means weak or mixed curves; inactive means no such curve, though single readings can be large; an effect the other way counts as inactive or inconclusive.

Assay [1] is described as follows: qHTS assay to identify small molecule agonists of the hypoxia (HIF-1) signaling pathway - cell viability counter screen (AID 1224844; calls by dose curve; further: nearly all actives have a fitted effect of over 50% in size). In a few lines:
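HRE-bla ME-180 cells in medium with 0.5% dialyzed FBS were preincubated 5 hrs at 37C, exposed to compounds for 17 hrs, then viability was read as CellTiter-Glo luminescence after 30 min at room temperature, in the reporter wells.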

The nature of assay [2]: qHTS assay to identify small molecule agonists of H2AX (AID 1224845; active means well fitted activation curve with a large enough effect in the signal ratio in the repeat runs, not every such curve was filed as active; the % refers to the signal ratio). In a few lines:
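Wild-type CHO-K1 cells plated overnight, then exposed 3 hr at 37C to compounds at 15 concentrations (0.76% DMSO). Lysed, then HTRF anti-pH2AX(S139)-cryptate/anti-H2AX-d2 detection after 24 hr at room temperature; emissions 665 and 620 nm.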
Background: Quantitative high-throughput screening tests each substance at several concentrations.

The nature of assay [3]: qHTS RealTime-Glo MT Cell Viability Assay in HepG2 cells - 24 hour (AID 1224867). Further: nearly all actives have a fitted effect of over 50% in size. In a few lines: (§1)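 HepG2 suspension premixed with RealTime-Glo reagents is plated at 600 cells per well and left 5 h at 37 C/5% CO2. Compounds in DMSO then go in, and bioluminescence reflecting viable cell number is recorded over 40 h.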
Assay [4] can be described thus: A CellTox Green Cytotoxicity Assay to monitor cytotoxicity in HEK293 cells - 0 hour (AID 1224869). Further: nearly all actives have a fitted effect of over 50% in size. In a few lines:
(§2)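 HEK293 cells premixed with CellTox Green dye were seeded at 600 cells/well and left 5 h at 37 C/5% CO2 before pin transfer of 23 nL compound in DMSO. Fluorescence from dye bound to dead-cell DNA was read during 40 h treatment.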

Assay [5] is described as follows: qHTS RealTime-Glo MT Cell Viability Assay in HepG2 cells - 40 hour (AID 1224870). Further: nearly all actives have a fitted effect of over 50% in size. Put shortly:
(§3)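 HepG2 cells mixed with RealTime-Glo MT reagents (NanoLuc plus cell-permeant prosubstrate) were seeded at 600 cells/well, incubated 5 h at 37 C/5% CO2, then pinned with compounds in DMSO; nonlytic luminescence tracked viability during 40 h treatment.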

Assay [6] is described as follows: A CellTox Green Cytotoxicity Assay to monitor cytotoxicity in HEK293 cells - 40 hour (AID 1224871). Further: nearly all actives have a fitted effect of over 45% in size. Further: potency means the concentration at half of the fitted maximal effect. Put shortly: as §2
Assay [7] is described as follows: qHTS RealTime-Glo MT Cell Viability Assay in HEK293 cells - 16 hour (AID 1224872). Further: nearly all actives have a fitted effect of over 50% in size. Further: potency means the concentration at half of the fitted maximal effect. Put shortly: (§4)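 Reads taken at 0, 8, 16, 24, 32 and 40 h from the same wells. HEK293 cells (600/well) carried RealTime-Glo reagents from seeding, with compound added after a 5 h settle at 37 C.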
Assay [8] can be described thus: qHTS RealTime-Glo MT Cell Viability Assay in HepG2 cells - 8 hour (AID 1224873). Further: nearly all actives have a fitted effect of over 55% in size. In a few lines:
as §3

Assay [9] is described as follows: qHTS RealTime-Glo MT Cell Viability Assay in HEK293 cells - 40 hour (AID 1224874). Further: nearly all actives have a fitted effect of over 50% in size. Further: potency means the concentration at half of the fitted maximal effect. The note with it: RealTime-Glo luminescence; max response: active compounds read low. In a few lines:
(§5)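 HEK293 cells mixed with RealTime-Glo reagents (NanoLuc plus cell-permeant prosubstrate) at 600 cells/well, preincubated 5 h at 37 C/5% CO2, then given 23 nL compound in DMSO. Nonlytic luminescence from viable cells was read at 0, 8, 16, 24, 32 and 40 h.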

Assay [10] in a line: A CellTox Green Cytotoxicity Assay to monitor cytotoxicity in HEK293 cells - 24 hour (AID 1224875). Further: nearly all actives have a fitted effect of over 45% in size. In a few lines: as §2
The nature of assay [11]: A CellTox Green Cytotoxicity Assay to monitor cytotoxicity in HepG2 cells - 16 hour (AID 1224876). Further: nearly all actives have a fitted effect of over 45% in size. Further: potency means the concentration at half of the fitted maximal effect. In a few lines:
(§6)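 HepG2 cells were seeded together with the CellTox Green dye at 600 cells/well, left 5 h at 37 C/5% CO2, then given compounds in DMSO. Fluorescence from dye bound to dead-cell DNA was read repeatedly over 40 h of treatment at 37 C.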

A short description of assay [12]: qHTS RealTime-Glo MT Cell Viability Assay in HepG2 cells - 32 hour (AID 1224877). Further: nearly all actives have a fitted effect of over 55% in size. In a few lines: as §1
The nature of assay [13]: A CellTox Green Cytotoxicity Assay to monitor cytotoxicity in HepG2 cells - 40 hour (AID 1224879). Further: nearly all actives have a fitted effect of over 40% in size. Further: potency means the concentration at half of the fitted maximal effect. In a few lines: as §6
Assay [14] can be described thus: qHTS RealTime-Glo MT Cell Viability Assay in HEK293 cells - 0 hour (AID 1224880). Further: top concentration of the series differs between compounds; nearly all actives have a fitted effect of over 45% in size. In a few lines: as §5
Assay [15] in a line: qHTS assay to identify small molecule agonists of the hypoxia (HIF-1) signaling pathway (AID 1224846; active means well fitted activation curve with a large enough effect in the signal ratio in the repeat runs, not every such curve was filed as active; the % refers to the signal ratio). Put shortly: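 HRE-bla ME-180 cells (beta-lactamase reporter under hypoxia response element) were plated at 2,000 cells/well in medium with 0.5% dialyzed FBS, rested 5 hrs, then given compounds in DMSO for 17 hrs at 37C, 5% CO2. Reporter induction was read with CCF4-AM FRET substrate.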

Assay [16] is described as follows: qHTS assay to identify small molecule agonists of H2AX - cell viability counter screen (AID 1224847; calls by dose curve; further: nearly all actives have a fitted effect of over 30% in size; further: potency means the concentration at half of the fitted maximal effect). Put shortly: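 After overnight plating of 1000 CHO-K1 cells per well, a 15-concentration compound series was applied for 3 hr at 37C. Luminescence from CellTiter-Glo, read following 30 min at room temperature, reflected cell viability.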
Assay [17] is described as follows: qHTS assay to identify small molecule antagonists of the estrogen related receptor (ERR) signaling pathway from Tox21 library (AID 1224848). Further: nearly all actives have a fitted effect of over 50% in size. Further: potency means the concentration at half of the fitted maximal effect. Put shortly:
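Screening used an ERR reporter line supplied by NTP, exposed for 18 h at 37 C to library compounds delivered in DMSO. Signal was luciferase luminescence developed with ONE-Glo at room temperature for 30 min.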

Assay [18] is described as follows: qHTS assay to identify small molecule agonists of the estrogen related receptor (ERR) signaling pathway from Tox21 library (AID 1224849; calls by dose curve; further: nearly all actives have a fitted effect of over 15% in size). The note with it: ERR reporter cell line, ONE-Glo luciferase, 18 h; at 92.4 µM (top of the series) unless noted. In a few lines: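 ERR reporter cell line (NTP) seeded, rested 6 h at 37 C/5% CO2, then pinned with Tox21 compounds in DMSO. After 18 h at 37 C, ONE-Glo luciferase luminescence was read following 30 min at room temperature.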

Assay [19] in a line: A CellTox Green Cytotoxicity Assay to monitor cytotoxicity in HepG2 cells - 24 hour (AID 1224878). Further: nearly all actives have a fitted effect of over 45% in size. Further: potency means the concentration at half of the fitted maximal effect. In a few lines: as §6
The nature of assay [20]: qHTS RealTime-Glo MT Cell Viability Assay in HEK293 cells - 32 hour (AID 1224868). Further: nearly all actives have a fitted effect of over 50% in size. Further: potency means the concentration at half of the fitted maximal effect. Put shortly:
as §4
On the % scale 0 is the no-effect control and ±100 the full control effect.

Take `O=C(CCCN1CC=C(n2c(=O)[nH]c3ccccc32)CC1)c1ccc(F)cc1`: the Potency entry in assay [1], in [2], in [3], in assay [4], in [5] and in assay [6] was “inactive” throughout. In addition, the Potency result in assay [8], in [10], in [11], in [12], in assay [13] and in assay [14] was “inactive” each time. In addition, the Potency in assay [7] and in assay [9] was 9.52 µM (active) throughout.
Consider `OC[C@H]1O[C@@H](n2cnc3c(=S)nc[nH]c32)[C@H](O)[C@@H]1O`, for which the Potency result in assay [1], in assay [3], in assay [4], in [5], in assay [6] and in assay [7] was “inactive” in each case. Moreover, the Potency entry in assay [8], in assay [10], in assay [11], in [19], in assay [13] and in assay [14] was “inactive” in each case. The outcome in assay [15] was inactive. Moreover, the Potency in [16] is 3.1 µM (active); in assay [17], 11.9 µM (active); in [9], 21.3 µM (active). In addition, the activity change, positive = activation in [18] was -47.1% [at 42.5 µM].
Consider `CC(=O)[C@H]1[C@H](C#N)C[C@H]2[C@@H]3CC=C4C[C@@H](O)CC[C@]4(C)[C@H]3CC[C@@]21C`, for which the Potency result in assay [1], in [2], in assay [4], in [6], in [7] and in assay [8] was “inactive” in each case. The Potency entry in [10], in [11], in assay [12], in assay [19], in assay [13] and in assay [14] was “inactive” in each case. Moreover, the activity change, positive = activation in assay [18] was -13.1% [at 42.5 µM].
In the case of `CCOC(=O)c1ccc(OCCN2C[C@H](O)[C@@H](O)[C@H](O)[C@H]2CO)cc1`, the Potency result in assay [1], in assay [2], in [16], in assay [4], in assay [5] and in assay [7] was “inactive” each time. Also, the Potency entry in assay [8], in assay [10], in [11], in assay [12], in [19] and in assay [13] was “inactive” throughout. Besides, the Potency result in assay [14] was “inactive”. Moreover, the max response in assay [9] is 1.01%.
`CC(C)=CCC/C(C)=C/CC/C(C)=C/CCC(=O)OC/C=C(\C)CCC=C(C)C`: the Potency entry in [1], in assay [2], in assay [17], in assay [3], in assay [20] and in assay [4] was “inactive” in each case. Further, the Potency entry in [5], in assay [6], in assay [7], in assay [8], in assay [10] and in assay [11] was “inactive” throughout. Besides, the Potency entry in assay [12], in assay [19], in assay [13] and in [14] was “inactive” each time. Moreover, the activity change, positive = activation in [18] was -0.27% [at 42.5 µM]. Besides, the max response in assay [9] was 2.19%.
Regarding `CN(C(=O)CN(CCO)CC(=O)N(C)C(C)(C)Cc1ccccc1)C(C)(C)Cc1ccccc1`, the Potency entry in [1], in [2], in [4] and in assay [14] was “inactive” in each case. Further, the activity change, positive = activation in [18] is -27.5% [at 42.5 µM]. Also, the Potency in [20] is 19 µM (active); in [6] it was 23.9 µM (active); in [9], 19 µM (active); in assay [11], 23.9 µM (active); in assay [19], 23.9 µM (active); in [13] it was 23.9 µM (active).
As to `CCCCOc1ccc(OCCCN2CCOCC2)cc1`, the Potency entry in assay [1], in [2], in assay [16], in assay [3], in assay [4] and in assay [6] was “inactive” each time. In addition, the Potency entry in assay [7], in assay [8], in [10], in assay [11], in assay [12] and in [19] was “inactive” in each case. For the same molecule, the Potency entry in assay [13] and in assay [14] was “inactive” each time. The max response in [9] was -27.6%.
Consider `Oc1ccc(Cl)c2cccnc12`, for which the Potency entry in [1], in assay [16], in assay [4], in assay [5], in assay [7] and in assay [8] was “inactive” in each case. The Potency result in assay [10], in assay [19] and in assay [14] was “inactive” each time. The molecule was classed as inactive in [15]. Also, in [17], the Potency is 29.8 µM (active). The activity change, positive = activation in [18] is -56.3% [at 42.5 µM].
